High-throughput results deposited in PubChem BioAssay by several laboratories.
In the library only some 5.9% were active in any assay of this set; here they are far more common.
ALR H2O2 inh: human ALR oxidase inhibition via reduced H2O2. inhibition, % (no concentration beside the values). 290,000 tested, 3.8% active. purified ALR, DTT oxidation, H2O2 HRP-luminol luminescence;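 active = mean replicate inhibition above about 79%, with every replicate also reaching it, limit read from the data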
Rtt109 HAT inh: C. albicans Rtt109 histone acetyltransferase inhibition | AID 540336 | 330,000 tested, 0.16% active | inhibition, % at 34.9 µM | Q5AAJ8 | purified Rtt109/Vps75, ThioGlo CoA-SH fluorescence, 4 h;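 active = inhibition of at least 50% in every replicate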
Target sequence (Q5AAJ8 whole entry, looked up): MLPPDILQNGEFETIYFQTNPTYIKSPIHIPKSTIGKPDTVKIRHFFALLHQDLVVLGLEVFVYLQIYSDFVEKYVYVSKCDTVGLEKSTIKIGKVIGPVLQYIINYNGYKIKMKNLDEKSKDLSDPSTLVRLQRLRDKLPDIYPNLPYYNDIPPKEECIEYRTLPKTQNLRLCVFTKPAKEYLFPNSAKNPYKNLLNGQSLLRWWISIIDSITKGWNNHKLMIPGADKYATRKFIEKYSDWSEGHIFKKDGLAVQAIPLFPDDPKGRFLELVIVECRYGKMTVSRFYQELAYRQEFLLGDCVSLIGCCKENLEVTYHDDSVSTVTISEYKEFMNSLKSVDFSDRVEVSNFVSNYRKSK
rCAG RNA binder: r(CAG) repeat RNA binding; AID 651821; TO-PRO-1 dye displacement fluorescence; 370,000 tested, 1.3% active; inhibition, % at 3 µM;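 active = inhibition above the plate cutoff, the mean of all test compounds on that plate plus 3 SD, cut at about 35% in these data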;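 note: 0% = DMSO alone and 100% = 100 µM mitoxantrone as full dye displacement; higher means more dye released from RNA so lower well fluorescence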
LANA-H2B inh: blocks KSHV LANA binding to histone H2A/H2B. cell-free LANA-H2A/H2B peptide, fluorescence polarization. 320,000 tested, 0.6% active. Q9QR71. inhibition, % (concentration not given with the values); in the data active = inhibition mostly above about 10%, no sharp cut-off; inactive = mostly below about 6.7%
ABHD5 PLIN5 PPI: inhibitors of human ABHD5-perilipin-5 interaction | Q00G26+Q8WTS1 | Split G. princeps luciferase complementation, luminescence, 4 h | inhibition, % at 4 µM | 360,000 tested, 0.78% active;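 active = inhibition above the mean inhibition across every tested compound plus 3 SD, cut at about 22% in these data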;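 note: 0% = DMSO only wells and the 100% control is not disclosed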
PRMT1 inh: PRMT1 (human) inhibition, primary screen; 370,000 tested, 1.3% active; recombinant PRMT1, activity-based probe fluorescence polarization; Q99873; inhibition, % at 2.79 µM; AID 652257;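 active = inhibition above about 21% made by adding two undisclosed values, limit read from the data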
ABHD5-PLIN5 conf: confirmation of human ABHD5-PLIN5 interaction inhibitors; AID 651612; biochemical ABHD5-PLIN5 interaction, luminescence; shares compounds with ABHD5 PLIN5 PPI; 2,200 tested, 67% active; inhibition, % at 4 µM; in the data active = inhibition above about 23%;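 note: 0% = DMSO vehicle wells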
HNF4 split-luc: HNF4 split-luciferase signal hit, counter-screen; shares compounds with ABHD5 PLIN5 PPI; HNF4 dimerization, luminescence, biochemical; inhibition, % at 4 µM; 2,200 tested, 77% active;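 active = mean inhibition across replicate wells exceeding the computed hit threshold, cut at about 13% in these data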;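 note: light from luciferase halves that rejoin when HNF4 fusion proteins dimerize; 0% = DMSO only wells and the 100% control is not given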
PRMT1 confirm: confirmation of human PRMT1 inhibitors. shares compounds with PRMT1 inh. recombinant His-PRMT1, activity-based probe fluorescence polarization. inhibition, % at 2.79 µM. 3,300 tested, 42% active;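 active = mean inhibition across replicates above the hit cutoff derived for the earlier primary screen, cut at about 22% in these data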
The depositor's hits bear a star.

`O=C1NC[C@@H](CCCCN2CCN(CCc3ccc(O)cc3)C(=O)C2=O)N(CCC2CCCCC2)C1=O` gave rCAG RNA binder 0.9, ABHD5 PLIN5 PPI 4.9 and PRMT1 inh 2.1.
`Nc1sccc1C(=O)NCc1ccccc1` gave rCAG RNA binder 7.7, ABHD5 PLIN5 PPI 35.9*, PRMT1 inh 33.7*, ABHD5-PLIN5 conf 13.9, HNF4 split-luc 49.0* and PRMT1 confirm 16.2.
Screening CCOC(=O)c1cnc2c3c(noc13)CCC2 returned rCAG RNA binder -0.8 and PRMT1 inh 0.7.
`CC(=O)Nc1ccccc1` gave Rtt109 HAT inh 4.6, rCAG RNA binder 0.9, ABHD5 PLIN5 PPI 2.5 and PRMT1 inh -3.5.
`Cc1ccc(CNC(=O)CC(C)S(=O)(=O)c2ccc3c(c2)NC(=O)CS3)o1` (stereo not drawn) gave ALR H2O2 inh 97.9*, Rtt109 HAT inh -0.2, rCAG RNA binder 0.0, LANA-H2B inh -0.7, ABHD5 PLIN5 PPI 38.1*, PRMT1 inh 44.3*, ABHD5-PLIN5 conf 12.1, HNF4 split-luc 21.9* and PRMT1 confirm 15.1.
For Cc1ccc(S(=O)(=O)c2c(N)n(Cc3ccco3)c3nc4ccccc4nc23)cc1C the results were ALR H2O2 inh -68.0, Rtt109 HAT inh -6.3, rCAG RNA binder 16.9, LANA-H2B inh 18.6, ABHD5 PLIN5 PPI 28.2*, PRMT1 inh 27.6*, ABHD5-PLIN5 conf 52.0*, HNF4 split-luc 48.2* and PRMT1 confirm 6.4.
CCc1ccc(NC(=O)c2nc(S(=O)(=O)Cc3ccccc3)ncc2Cl)cc1 was read as ALR H2O2 inh -4.8, Rtt109 HAT inh 3.2, rCAG RNA binder 2.7, LANA-H2B inh -3.0, ABHD5 PLIN5 PPI 77.4*, PRMT1 inh 30.9*, ABHD5-PLIN5 conf 89.4*, HNF4 split-luc 89.3* and PRMT1 confirm 25.6*.
Cn1nnnc1Sc1ncnc2scc(-c3ccc[nH]3)c12 was read as ALR H2O2 inh 94.3*, Rtt109 HAT inh 8.1, rCAG RNA binder 3.2, LANA-H2B inh -0.3, ABHD5 PLIN5 PPI 42.0*, PRMT1 inh 30.9*, ABHD5-PLIN5 conf 40.0*, HNF4 split-luc 37.5* and PRMT1 confirm 2.0.
Screening Cc1cc(Nc2ccc(Cl)cc2)nc(-c2ccccc2O)n1 returned ALR H2O2 inh -12.2, Rtt109 HAT inh 7.2, rCAG RNA binder 25.4, LANA-H2B inh -3.4, ABHD5 PLIN5 PPI 2.5 and PRMT1 inh 1.2.
C=CCN(CC#Cc1ccc(C(F)(F)F)cc1)CC=C was read as rCAG RNA binder -0.2 and PRMT1 inh -4.4.
For COC(=O)C1=C(C)N(Cc2cccc(C(F)(F)F)c2)C(=NCc2ccc(C(F)(F)F)cc2)NC1c1ccccc1C(F)(F)F (stereo not drawn) the results were rCAG RNA binder 2.5 and PRMT1 inh -2.4.
`O=C(CNC(=O)OCc1ccccc1)Oc1ccc2ccc(=O)oc2c1` gave Rtt109 HAT inh 4.2, rCAG RNA binder -3.1, LANA-H2B inh -4.7, ABHD5 PLIN5 PPI -0.4 and PRMT1 inh -1.9.
O=C1N/C(=C/c2ccc(N3CCOCC3)o2)C(=O)N1c1cccc(Cl)c1 was read as ALR H2O2 inh 12.7, Rtt109 HAT inh 4.5, rCAG RNA binder 13.7, LANA-H2B inh 8.7, ABHD5 PLIN5 PPI 69.7*, PRMT1 inh 29.9*, ABHD5-PLIN5 conf 70.8*, HNF4 split-luc 99.8* and PRMT1 confirm -6.5.
